This is part of a sample that, as a whole, favours compounds with a hit. Of some 83,000 tested, about 20% had one in any assay.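 Compound tested at a single concentration for 48 hours in 96-well plates; a percent growth value below 10 was scored as active.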 Unmarked numbers belong to inactive results. The source made the active and inactive calls.
Each molecule was assayed on SNB-75 CNS (assay: NCI-60 one-dose screen, 48 h (100 = growth as untreated, 0 = no growth, -100 = all killed)). Settings: 10 µM unless noted.

SMILES	growth
CCCCN1C=CCN(CCCC)C1	66.8%
Cc1nn(-c2ccccc2)c(Cl)c1/C=N\N=c1/sc2ccccc2n1C	107%
COc1cc(CC(=O)n2ncc3ccc(N)cc32)cc(OC)c1OC	87.3%
Cn1cc(-c2nc(-c3c[nH]c4c(Cl)nccc34)cs2)c2cc(Br)ccc21	94%
CCNc1nc2ccc(Nc3ccnc4cc(Cl)ccc34)cc2[nH]1	87.3%
Cc1ncc(C(=O)Nc2ccc(CN3CCN(C)CC3)c(C(F)(F)F)c2)cc1C#Cc1cnc(N)cc1C#N	37%
COc1cc(/C=C\c2cc(/C=C\c3ccc(O)c(OC)c3)n(C(=O)COc3ccccc3)n2)ccc1O	22.7%
C[C@H](c1nc2ccc(N)cc2[nH]1)[C@H]1CC[C@H]2[C@@H]3CCC4=CC(=O)CC[C@]4(C)[C@H]3CC[C@]12C	39.6%
CC(c1ccccc1)C(C(=O)c1ccccc1)c1ccccc1 (centres undefined)	63.9%
N#CC1=C(N)Oc2c(ccc3ccccc23)C1c1ccccc1Cl (centres undefined)	13.3%
N#CC(C(=O)/C(=N/NC(=O)c1ccccc1O)C(C#N)c1ccccc1)c1ccccc1 (centres undefined)	18%
C[C@@H](Nc1ncnc2ccc(-c3cnc(N)nc3)cc12)c1ccc(F)cc1	69.5%
Cc1cccc(C)c1N=c1oc2ccc(Cl)cc2nc1-c1ccccc1O	87.3%
COc1cc(C2C3=C(COC3=O)N(CCO)c3cc4c(cc32)CCC4)cc(OC)c1OC (centres undefined)	61.3%
COc1cc2cc(Oc3cccc(NC(=O)Nc4cc(C(F)(F)F)cc(C(F)(F)F)c4)c3)c(C)nc2cc1OC	9.73% (active)
Cc1cc(Cl)nc(N(CCNc2ccnc3cc(Cl)ccc23)Cc2ccccn2)n1	78.6%
COc1ccc(C(=O)c2cc(OC)c(OC)c(OC)c2)cc1O	-0.83% (active)
N#C/C(=C\c1ccc([N+](=O)[O-])s1)c1nc2cc(Br)ccc2s1	12%
Brc1ccc2[nH]cc(-c3cncn3CCc3ccccc3)c2c1	36.7%

SMILES	growth
Cc1c(C)c([N+](=O)[O-])c(C)c([N+](=O)[O-])c1C	104%
COc1ccc(C(=O)CC#N)cc1	95.5%
O=C(/C=C/c1c(-c2ccc(Cl)cc2)nn(-c2ccccc2)c1C(F)(F)F)c1ccc(Cl)cc1	86.1%
Cc1ccc(NS(=O)(=O)c2ccc(-c3cnc(C4CC4)o3)cc2)cc1C(F)(F)F	46.6%
CC(C)c1ccc(Nc2ccc3c(OCCCN4CCN(C)CC4)cccc3n2)cc1	68.9%
CCN(c1ccccc1)S(=O)(=O)c1cc([N+](=O)[O-])ccc1Cl	66.2%
C=C1C(=O)O[C@H]2[C@H]1CC/C(CNS(=O)(=O)c1cccc3ccccc13)=C\CC[C@@]1(C)O[C@@H]21	66.5%
COc1cc(C(=O)Nc2cc3c(cc2Oc2cc(C)cc(C)c2)C(=O)N(C)[C@@H](CC(=O)N(C)O)C(=O)N3)c(Br)c(OC)c1OC	-48.1% (active)
Cc1c2cc[nH]c(=O)c2c(C)c2c1[nH]c1cc(OCCN3CCN(C)CC3)ccc12	7.53% (active)
Cn1cc(-c2csc(-c3c[nH]c4ccccc34)n2)c2ccnc(Cl)c21	77.7%
COc1ccc2nc(-c3ccc(-c4noc(-c5cc(OC)c(OC)c(OC)c5)n4)cc3)[nH]c2c1	35.4%
Cn1cc(-c2nc(-c3c[nH]c4c(Cl)nccc34)cs2)c2cc(F)ccc21	107%
O=C1NN(C(=O)c2ccccc2)C(c2ccc(Cl)c(Cl)c2)=C/C1=C\c1ccc([N+](=O)[O-])cc1	65.3%
COc1ccc(OC)c(CCn2cncc2-c2c[nH]c3ccccc23)c1	3.33% (active)
N#Cc1c(-c2cccc([N+](=O)[O-])c2)nc(SCC(=O)c2ccc(Cl)cc2)[nH]c1=O	72.2%
COC(=O)c1ccc2c(c1)[n+](=O)c(C(C)=O)c(C(F)(F)F)n2[O-]	-20.5% (active)
C#Cc1cccc(NC(=O)Nc2cccc(NC(=O)CCl)c2)c1	30% [8.25 µM]
Cc1nc2sccn2c1-c1cn2ccsc2n1	84.8%

The molecules below were run on SNB-19 CNS in the same assay as above. Settings: 10 µM unless noted.

SMILES	growth
CCCCN1C=CCN(CCCC)C1	31.1%
Cc1nn(-c2ccccc2)c(Cl)c1/C=N\N=c1/sc2ccccc2n1C	98.6%
COc1cc(CC(=O)n2ncc3ccc(N)cc32)cc(OC)c1OC	101%
Cn1cc(-c2nc(-c3c[nH]c4c(Cl)nccc34)cs2)c2cc(Br)ccc21	97.6%
CCNc1nc2ccc(Nc3ccnc4cc(Cl)ccc34)cc2[nH]1	84.8%
Cc1ncc(C(=O)Nc2ccc(CN3CCN(C)CC3)c(C(F)(F)F)c2)cc1C#Cc1cnc(N)cc1C#N	74.4%
COc1cc(/C=C\c2cc(/C=C\c3ccc(O)c(OC)c3)n(C(=O)COc3ccccc3)n2)ccc1O	14.8%
C[C@H](c1nc2ccc(N)cc2[nH]1)[C@H]1CC[C@H]2[C@@H]3CCC4=CC(=O)CC[C@]4(C)[C@H]3CC[C@]12C	90.9%
CC(c1ccccc1)C(C(=O)c1ccccc1)c1ccccc1 (centres undefined)	91%
N#CC1=C(N)Oc2c(ccc3ccccc23)C1c1ccccc1Cl (centres undefined)	32.9%
N#CC(C(=O)/C(=N/NC(=O)c1ccccc1O)C(C#N)c1ccccc1)c1ccccc1 (centres undefined)	33.2%
C[C@@H](Nc1ncnc2ccc(-c3cnc(N)nc3)cc12)c1ccc(F)cc1	76.1%
Cc1cccc(C)c1N=c1oc2ccc(Cl)cc2nc1-c1ccccc1O	109%
COc1cc(C2C3=C(COC3=O)N(CCO)c3cc4c(cc32)CCC4)cc(OC)c1OC (centres undefined)	-12.9% (active)
COc1cc2cc(Oc3cccc(NC(=O)Nc4cc(C(F)(F)F)cc(C(F)(F)F)c4)c3)c(C)nc2cc1OC	15.5%
Cc1cc(Cl)nc(N(CCNc2ccnc3cc(Cl)ccc23)Cc2ccccn2)n1	62.5%
COc1ccc(C(=O)c2cc(OC)c(OC)c(OC)c2)cc1O	28.5%
N#C/C(=C\c1ccc([N+](=O)[O-])s1)c1nc2cc(Br)ccc2s1	7.78% (active)
Brc1ccc2[nH]cc(-c3cncn3CCc3ccccc3)c2c1	65.6%

SMILES	growth
Cc1c(C)c([N+](=O)[O-])c(C)c([N+](=O)[O-])c1C	97.1%
COc1ccc(C(=O)CC#N)cc1	103%
O=C(/C=C/c1c(-c2ccc(Cl)cc2)nn(-c2ccccc2)c1C(F)(F)F)c1ccc(Cl)cc1	96.1%
Cc1ccc(NS(=O)(=O)c2ccc(-c3cnc(C4CC4)o3)cc2)cc1C(F)(F)F	61%
CC(C)c1ccc(Nc2ccc3c(OCCCN4CCN(C)CC4)cccc3n2)cc1	63.7%
CCN(c1ccccc1)S(=O)(=O)c1cc([N+](=O)[O-])ccc1Cl	85%
C=C1C(=O)O[C@H]2[C@H]1CC/C(CNS(=O)(=O)c1cccc3ccccc13)=C\CC[C@@]1(C)O[C@@H]21	67.2%
COc1cc(C(=O)Nc2cc3c(cc2Oc2cc(C)cc(C)c2)C(=O)N(C)[C@@H](CC(=O)N(C)O)C(=O)N3)c(Br)c(OC)c1OC	-21.9% (active)
Cc1c2cc[nH]c(=O)c2c(C)c2c1[nH]c1cc(OCCN3CCN(C)CC3)ccc12	12.9%
Cn1cc(-c2csc(-c3c[nH]c4ccccc34)n2)c2ccnc(Cl)c21	94%
COc1ccc2nc(-c3ccc(-c4noc(-c5cc(OC)c(OC)c(OC)c5)n4)cc3)[nH]c2c1	76.8%
Cn1cc(-c2nc(-c3c[nH]c4c(Cl)nccc34)cs2)c2cc(F)ccc21	98%
O=C1NN(C(=O)c2ccccc2)C(c2ccc(Cl)c(Cl)c2)=C/C1=C\c1ccc([N+](=O)[O-])cc1	58.7%
COc1ccc(OC)c(CCn2cncc2-c2c[nH]c3ccccc23)c1	85.1%
N#Cc1c(-c2cccc([N+](=O)[O-])c2)nc(SCC(=O)c2ccc(Cl)cc2)[nH]c1=O	92.8%
COC(=O)c1ccc2c(c1)[n+](=O)c(C(C)=O)c(C(F)(F)F)n2[O-]	-6.44% (active)
C#Cc1cccc(NC(=O)Nc2cccc(NC(=O)CCl)c2)c1	-11% [8.25 µM] (active)
Cc1nc2sccn2c1-c1cn2ccsc2n1	93.1%

— PubChem BioAssay (NCI)
